About 83,000 compounds went through this panel and 20% of them were active in at least one assay; those are over-represented in the sample as a whole.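 Values shown are percent growth following 48 h exposure of cells in 96-well plates to a single concentration of compound; below 10 was considered active.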 Activity calls are given as the source filed them.
Experiments:
Experiment in all cases: NCI-60 one-dose screen, 48 h (100 = growth as untreated, 0 = no growth, -100 = all killed)
Details in all cases: 10 µM unless noted
SK-MEL-2 melanoma = system: SK-MEL-2 melanoma
EKVX NSCLC = system: EKVX NSCLC
SN12C renal = system: SN12C renal
UO-31 renal = system: UO-31 renal
TK-10 renal = system: TK-10 renal
ACHN renal = system: ACHN renal
CAKI-1 renal = system: CAKI-1 renal
A498 renal = system: A498 renal
CCRF-CEM leukemia = system: CCRF-CEM leukemia
MOLT-4 leukemia = system: MOLT-4 leukemia

Measured: growth

NC[C@H](O)c1ccc(O)c(O)c1
inactive: SK-MEL-2 melanoma 110% | EKVX NSCLC 113% | SN12C renal 85.4% | UO-31 renal 103% | TK-10 renal 97.7% | ACHN renal 90.1% | CAKI-1 renal 109% | A498 renal 112% | MOLT-4 leukemia 115%
active: CCRF-CEM leukemia -46.2%

Cc1ccc2nc(C)c(-c3nnc(SCc4ccc(C#N)cc4)o3)n2c1
inactive: SK-MEL-2 melanoma 101% | EKVX NSCLC 83.8% | SN12C renal 92.9% | UO-31 renal 67% | TK-10 renal 120% | ACHN renal 88.4% | CAKI-1 renal 85.3% | A498 renal 72% | CCRF-CEM leukemia 117% | MOLT-4 leukemia 101%

O=C(/C=C/c1cccc(O)c1)c1cccc(-n2cc(-c3ccc4ccccc4c3)[nH]c2=O)c1
inactive: SK-MEL-2 melanoma 84.4% | EKVX NSCLC 11.2% | UO-31 renal 35.5% | A498 renal 91.9%
active: SN12C renal 5.36% | TK-10 renal -5.34% | ACHN renal -40.7% | CAKI-1 renal -1.58% | CCRF-CEM leukemia 1.72% | MOLT-4 leukemia -1.37%

COCCc1ccc(OCC(O)CNC(C)C)cc1 (stereo not given)
inactive: SK-MEL-2 melanoma 108% | EKVX NSCLC 96% | SN12C renal 109% | UO-31 renal 79.4% | TK-10 renal 110% | ACHN renal 108% | CAKI-1 renal 96.4% | A498 renal 103% | CCRF-CEM leukemia 96% | MOLT-4 leukemia 91.4%

O=c1c2c3c(sc2n2c(-c4cn(-c5ccccc5)nc4-c4ccc(Cl)cc4)nnc2n1Cc1ccccc1)CCCC3
active: UO-31 renal 4.67%
inactive: SK-MEL-2 melanoma 97.8% | EKVX NSCLC 87.1% | SN12C renal 91.2% | TK-10 renal 107% | ACHN renal 99.2% | CAKI-1 renal 100% | A498 renal 100% | CCRF-CEM leukemia 81.1% | MOLT-4 leukemia 85.4%

O=c1[nH]nc(-c2ccccc2)c2c(-c3ccccc3)onc12
active: A498 renal 7.76%
inactive: SK-MEL-2 melanoma 30.7% | EKVX NSCLC 25.4% | SN12C renal 56.3% | UO-31 renal 16.9% | TK-10 renal 62.5% | ACHN renal 47.5% | CAKI-1 renal 28.7% | CCRF-CEM leukemia 21.3% | MOLT-4 leukemia 30.2%

O=C(CSc1nccc(Nc2ccc(S(=O)(=O)Nc3nccs3)cc2)n1)c1ccc(F)cc1
inactive: SK-MEL-2 melanoma 105% | EKVX NSCLC 97.5% | SN12C renal 110% | UO-31 renal 75.8% | TK-10 renal 110% | ACHN renal 103% | CAKI-1 renal 96.4% | A498 renal 109% | CCRF-CEM leukemia 108% | MOLT-4 leukemia 115%

Reference: PubChem BioAssay (NCI)
